Data published in ChEMBL document CHEMBL3988442, “University of Dundee, Small-Polar-MMV Screening Library” (2021).

Experiments:
[1] = molecular target: T1, Aspartate--tRNA(Asp/Asn) ligase (Mycobacterium tuberculosis (strain ATCC 25618 / H37Rv)) (UniProt P9WFW3); assay: Assay for Asp RNA synthetase-1 from Mycobacterium tuberculosis; type: functional; parameters: scale not given: direction of the effect not stated beside the values; conditions: 30 µM; also: in the data most compounds retested in dose-response had high values
T1 sequence (whole entry): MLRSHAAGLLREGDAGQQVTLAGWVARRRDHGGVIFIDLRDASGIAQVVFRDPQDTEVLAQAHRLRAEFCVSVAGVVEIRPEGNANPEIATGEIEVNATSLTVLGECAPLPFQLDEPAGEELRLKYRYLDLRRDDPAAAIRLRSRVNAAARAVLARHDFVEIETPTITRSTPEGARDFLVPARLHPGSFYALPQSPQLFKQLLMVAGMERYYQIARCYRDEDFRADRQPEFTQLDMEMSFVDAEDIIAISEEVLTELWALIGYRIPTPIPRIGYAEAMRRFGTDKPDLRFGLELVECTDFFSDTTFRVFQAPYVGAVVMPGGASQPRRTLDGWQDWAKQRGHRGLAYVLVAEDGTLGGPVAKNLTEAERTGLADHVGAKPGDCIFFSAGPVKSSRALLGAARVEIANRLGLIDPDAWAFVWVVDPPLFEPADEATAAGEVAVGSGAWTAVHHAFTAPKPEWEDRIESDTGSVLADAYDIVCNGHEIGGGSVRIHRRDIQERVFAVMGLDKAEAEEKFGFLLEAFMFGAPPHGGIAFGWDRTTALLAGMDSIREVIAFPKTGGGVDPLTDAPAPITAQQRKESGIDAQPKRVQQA

[2] = molecular target: Shiga toxin 2 (Escherichia coli O157:H7) (UniProt P09385+P09386); assay: E. coli 0.157:H7 Shiga Toxin SOP - stx2 screening assay; type: functional; parameters: scale not given: direction of the effect not stated beside the values; conditions: 30 µM

Row | SMILES | Percent Effect [1] | Percent Effect [2]
1 | CC(Cn1ccnc1)NC(=O)NCCc1ccc2c(c1)OCCO2 (stereo not drawn) | -0.516% | 2.84%
2 | CCCNC(=O)N1CCC(Oc2cc(C)ccc2F)(C(=O)O)CC1 | -3.4% | 8.44%
3 | COc1cccc2c1OCC(C(=O)N1CCC(N3CCOC3=O)CC1)C2 (stereo not drawn) | -3.21% | 17%
4 | CCOCC(O)CN1CCN(C(=O)C2CC2)CC1 (stereo not drawn) | 1.82% | 21.4%
5 | Cc1nn(C)c(Cl)c1C1CCCN1C(=O)c1cc[nH]n1 (stereo not drawn) | 3.04% | -8.07%
6 | COCCN1CCCC(c2nc3c([nH]2)CC(C)(C)CNC3=O)C1 (stereo not drawn) | 2.91% | 0.913%
7 | O=C(Cc1cccnc1)N1CCC(OCc2ccccc2)CC1 | -3.5% | 7.67%
8 | CN1CCc2onc(CNc3ncccn3)c2C1 | 6.7% | -1.52%
9 | Cc1nc(C)n(CC2CCCN(CCC(=O)N3CCCCC3)C2)n1 (stereo not drawn) | -1.61% | 13.6%
10 | CNC(=O)C1CCC(NC(=O)N(C)Cc2c(C)noc2C)CC1 (stereo not drawn) | -3.01% | 14.3%
11 | CNc1cccc(C2CCCN(C(=O)c3ccncc3)C2)n1 (stereo not drawn) | -6.06% | 17.8%
12 | Cc1n[nH]c(C)c1C1CCCN1C(=O)NCCSC(C)(C)C (stereo not drawn) | 3.45% | -9.79%
13 | Cc1ccc(C(=O)N2CCCC(NC(=O)C(C)C)C2)c(O)c1 (stereo not drawn) | 7% | 7.56%
14 | Cn1c(C2CC2)nc2c1CCN(CCOc1ccc(C#N)cc1)C2 | 3.25% | -7.77%
15 | O=S(=O)(c1ccccc1)N1CCN(CCn2ccnc2)CC1 | -3.1% | 2.08%
16 | COc1cccc2cc(CNC(C)(C)C(=O)N3CCC(O)CC3)oc12 | -1.57% | 4.9%
17 | CCc1nnc2n1CCN(CCS(=O)(=O)c1ccccc1)C2 | -3.04% | 8.79%
18 | CC(C)CCc1noc(CN2CCCN(C(=O)c3ccco3)CC2)n1 | -1.32% | -9.12%
19 | O=C1CC(c2ccc(C(=O)O)cc2)c2ncn(-c3cccc(F)c3)c2N1 (stereo not drawn) | 7.81% | -17.3%
